Results taken from article PMC4336329 (PLoS ONE, 2015).
The whole screen tested about 310,000 compounds, of which about 14,000 (4.5%) showed an effect of 50% or more. Effects have a minus sign here. Many of the other results were omitted from the sample, so strong results are more common in it than they were.

Each compound was assayed against human ether-à-go-go-related gene (hERG) potassium channel (human, UniProt Q12809) (assay: primary screen, population patch clamp on CHO cells stably expressing hERG; higher = less effect of the substance).
Sequence of human ether-à-go-go-related gene (hERG) potassium channel (Q12809 whole entry, looked up): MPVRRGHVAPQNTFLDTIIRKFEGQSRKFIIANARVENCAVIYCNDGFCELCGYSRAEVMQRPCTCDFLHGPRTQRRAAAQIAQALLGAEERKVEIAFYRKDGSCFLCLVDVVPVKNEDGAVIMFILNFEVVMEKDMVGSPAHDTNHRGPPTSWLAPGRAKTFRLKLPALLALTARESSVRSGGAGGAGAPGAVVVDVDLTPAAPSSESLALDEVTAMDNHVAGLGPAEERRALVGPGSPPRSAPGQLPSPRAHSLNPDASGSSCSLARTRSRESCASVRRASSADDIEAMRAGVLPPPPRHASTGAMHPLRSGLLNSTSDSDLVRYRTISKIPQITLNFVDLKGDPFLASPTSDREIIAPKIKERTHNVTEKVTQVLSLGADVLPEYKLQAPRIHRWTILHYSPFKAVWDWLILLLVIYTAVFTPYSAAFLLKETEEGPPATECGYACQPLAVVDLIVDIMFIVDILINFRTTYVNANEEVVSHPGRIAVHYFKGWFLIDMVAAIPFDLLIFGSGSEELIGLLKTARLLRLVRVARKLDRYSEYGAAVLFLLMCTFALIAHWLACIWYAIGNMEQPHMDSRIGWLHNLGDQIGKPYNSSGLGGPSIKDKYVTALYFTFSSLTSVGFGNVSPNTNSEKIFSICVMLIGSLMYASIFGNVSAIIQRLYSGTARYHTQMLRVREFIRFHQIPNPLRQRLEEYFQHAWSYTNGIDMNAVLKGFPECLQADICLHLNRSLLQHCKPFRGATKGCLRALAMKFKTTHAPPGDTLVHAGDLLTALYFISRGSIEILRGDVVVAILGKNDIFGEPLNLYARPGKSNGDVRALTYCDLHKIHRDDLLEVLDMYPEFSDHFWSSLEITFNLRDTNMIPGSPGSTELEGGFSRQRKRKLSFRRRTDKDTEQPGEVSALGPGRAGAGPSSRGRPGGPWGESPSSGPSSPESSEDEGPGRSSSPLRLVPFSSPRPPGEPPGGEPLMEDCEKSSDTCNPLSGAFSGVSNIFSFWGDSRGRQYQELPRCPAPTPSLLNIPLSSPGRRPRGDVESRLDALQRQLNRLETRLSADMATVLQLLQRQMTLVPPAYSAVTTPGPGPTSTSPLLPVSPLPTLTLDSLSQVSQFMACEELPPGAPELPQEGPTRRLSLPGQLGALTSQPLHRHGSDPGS
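Note: peak tail current of the secondary pulse compared with the same well before compound.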

SMILES	hERG current change (%, negative = inhibition) at 10uM
CCc1ccccc1NC(=O)CN1CCN(C(=O)CNC(=O)c2ccc(-c3ccccc3)cc2)CC1	-57%
CN(C(=O)CSc1nnc(-c2ccccc2)o1)c1c(N)n(Cc2ccccc2)c(=O)[nH]c1=O	12%
COc1ccc(CCNC(=O)c2cc3c(=O)n4cccc(C)c4nc3n(CC3CCCO3)c2=N)cc1 (stereo not shown)	-75.2%
COc1cccc(-c2ccc(NC(=O)C3CCCN(Cc4nccn4C)C3)cc2)c1 (stereo not shown)	-31.8%
CCCCn1nc(C(=O)N(CCOC)c2c(N)n(CCCC)c(=O)[nH]c2=O)c2ccccc2c1=O	6.16%
CCN(CC)CCCNC(=O)C1c2ccccc2C(=O)N(CCOC)C1c1ccc(F)cc1 (stereo not shown)	14.9%
O=C(CC1C(=O)NCCN1Cc1cccc(C(F)(F)F)c1)NCCc1cnccn1 (stereo not shown)	7.22%
O=C(Nc1ccccc1)C1CC(=O)n2ncnc2N1 (stereo not shown)	6.48%
Cc1cc(C(=O)Nc2cccc3ccccc23)c(C)o1	4.69%
COc1ccccc1CNC(=O)COC(=O)Cc1cccc(F)c1	1.78%
Cc1cccc2sc(NC(=O)c3ccc(OCC4CCCO4)cc3)nc12 (stereo not shown)	9.85%
CCN1CCN(C(CNS(=O)(=O)c2ccc(OC)cc2)c2cccnc2)CC1 (stereo not shown)	-45.4%
CC(C)CCNC(=O)CN(Cc1ccc2c(c1)OCO2)C(=O)CCC(=O)Nc1ccccn1	-70.7%
Brc1cc2c(cc1Br)OCCOCCOCCOCCO2	-76.5%
CN(C)c1cccc(C(=O)NCCCSc2ccccc2)c1	4.72%
CCc1nnc(NC(=O)CCN2C(=O)c3ccccc3S2(=O)=O)s1	17.3%
COc1cccc(NC(=O)C2CCN(C(=O)[C@@H]3Cc4ccccc4CN3)CC2)c1	-48.1%
CN1CCN(C(=O)C2CCC(=O)N(CCc3cccc(F)c3)C2)CC1 (stereo not shown)	12.3%
COC(=O)N/N=C\c1ccc(OC/C=C/c2ccccc2)c(OC)c1	6.04%
O=C(NCc1ccc(F)cc1)c1ccc(N2CCOCC2)c([N+](=O)[O-])c1	-39.6%
Cc1nnc(-c2cnn(-c3ccccc3)c2N)n1Cc1cccc(C(F)(F)F)c1	-18.8%
Cc1cccc(NC(=O)c2cc3c(=O)n4ccccc4nc3n(CC(C)C)c2=N)c1	-78%
CN1CCC(=O)N([C@H](COc2ccccc2)Cc2ccccc2)CC1	-28.5%
COC(=O)C(NC(C)=O)(Nc1nc2c(s1)CCCC2)C(F)(F)F (stereo not shown)	-4.29%
C#CCOCCOCCOCCNc1nc(N2CCN(C(=O)[C@H]([C@@H](C)CC)n3cc([C@@H](N)Cc4ccc(O)cc4)nn3)CC2)nc(N2CCN(C(=O)[C@H]([C@@H](C)CC)n3cc([C@@H](N)CC(C)C)nn3)CC2)n1.Cl	0.378%

SMILES	hERG current change (%, negative = inhibition) at 10uM
CCCCON1C(=O)c2cccc3cccc(c23)C1=O	-4.38%
CN(CCc1ccccn1)C1CC(=O)N(c2ccc(Cl)cc2)C1=O (stereo not shown)	6.39%
COc1ccc(NC(=O)NNC(=O)COc2ccc3cc(Br)ccc3c2)cc1OC	5.68%
Nc1nc2ccc([N+](=O)[O-])cc2[nH]1	20.6%
Cc1cc(C)nc(-n2cc(C(=O)c3cc(F)ccc3O)cn2)n1	9.85%
CN(CC(=O)Nc1ccc(Cl)c(Cl)c1)CC(=O)Nc1ccc2c(c1)OCO2	-3.52%
O=C(NC1CCCN(Cc2ccc(Cl)cc2)C1)c1cccc(N2CCCC2=O)c1 (stereo not shown)	-14.8%
CCN(CC)S(=O)(=O)c1ccc(NC2c3ccccc3C(=O)N2CCN2CCOCC2)cc1 (stereo not shown)	-37%
COCCN(CCOC)c1nc(-c2ccc([N+](=O)[O-])cc2)nc2ccccc12	-34.3%
Cc1ccccc1C(=O)N1CCN(CCNC(=O)C(=O)Nc2ccc(Br)cc2)CC1	-68.8%
Cc1ccc(CN2CCN(Cc3cn[nH]c3-c3ccccc3)CC2CCO)o1 (stereo not shown)	-12.7%
CC(=O)c1ccc(S(=O)(=O)Nc2ccc(-n3cnnn3)cc2)cc1	-6.16%
CCCCOC(=O)Cn1c(=O)n(CC(=O)OCCCC)c2ccccc21	-33.9%
CS(=O)(=O)c1ccc(C(=O)CN2C(=O)NC3(CCCc4ccccc43)C2=O)cc1 (stereo not shown)	-51.5%
COC(=O)CC1(CC(=O)OC)C(=O)NC(=O)NC1=O	7.37%
Cc1c(Cl)cccc1Nc1nc(N)nc(CN2CCCCCC2)n1	-74.6%
CCC(CC)C(=O)Nc1ccc([N+](=O)[O-])cn1	10.8%
CCOC(=O)C1CCN(C(=O)C2CCCN(S(=O)(=O)c3ccc(OCC)c(Cl)c3)C2)CC1 (stereo not shown)	-40.8%
CC1CCN(CCOc2ccccc2-c2ccccc2)CC1.O=C(O)C(=O)O	-58.6%
Cc1nnc(SCC(=O)NCc2ccco2)n1-c1ccccc1	26.1%
CC(C)CCN1CCN(Cc2ccc3nsnc3c2)CC1CCO (stereo not shown)	-42.6%
NC(=O)c1nn(-c2ccccc2)nc1NC(=O)CSc1nnnn1-c1ccc(Cl)cc1	-53.7%
Clc1ccc(CSc2ccc(-c3ccccn3)nn2)cc1	-2.04%
CCCn1c(CN2CCN(c3cccc(Cl)c3)CC2)nc2c1c(=O)n(C)c(=O)n2C	-63.6%
